Only some compounds are listed: those with a hit (about 1.6% of all), similar ones and a draw of the others.
hERG WT inh: KCNH2 (human, wildtype) channel inhibition; Q12809; U2OS, BacMam KCNH2, thallium flux FluxOr; hits give low values; activity change, % at 1.84 µM; 340,000 compounds, 0.37% hits; AID 720551;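 active = maximum activity change below -70%; inconclusive = maximum activity change between -70% and -50%; inactive = maximum activity change above -50%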; also: % is scaled to controls: 0 for no effect and ±100 for the full control effect
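U2OS cells were transduced with wild-type KCNH2 virus (2.03 x 10^8 / mL) for 4 h at room temperature, then cultured overnight at 37 C. Thallium flux was read with FluxOr dye. Rate constants were normalized to DMSO controls.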
gsp antagonist: gsp mutant antagonism; Potency, µM (top dose mostly 76.9 µM), for the others: at the highest dose activity change, negative = inhibition, actives largely listed as inhibitors; gsp-mutant cells, cAMP HTRF, 30 min; AID 624288; 340,000 compounds, 0.4% hits; calls by dose curve; cell line not stated here;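 also: intracellular cAMP measured with PDE inhibitor Ro 20-1724 present during compound exposure; potency is read from the fitted curve at half-maximal effect; % is scaled to controls: 0 for no effect and ±100 for the full control effect; nearly all actives have a fitted effect of over 65% in size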
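Cells, 2000/well, grown 16–24 h in DMEM 10% FBS with 0.5 mg/ml G418, then compounds plus […] (300 uM addition stock), 30 min at 37C. cAMP read by HTRF (cAMP-d2 and anti-cAMP antibody-K in lysis buffer) after 30 min RT.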
KCNH2 3.1 inh: inhibitors of human KCNH2 3.1 potassium channel isoform; activity change, % (tested at about 1.8 µM); AID 720553; 340,000 compounds, 0.95% hits; U2OS KCNH2 3.1, thallium flux FluxOr; hits give low values;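 active = maximum activity change below -70%; inconclusive = maximum activity change from -70% to -50%; inactive = maximum activity change above -50%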;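 also: thallium influx rate constant from kinetic fluorescence after stimulation buffer; % is scaled to controls: 0 for no effect and ±100 for the full control effect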
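Thallium flux read-out: FluxOr dye with Red40 quencher in HBSS/HEPES, 45 min at RT. Rate constants from kinetic reads were normalized to positive and negative DMSO controls. Cells: U2OS virally expressing the 3.1 isoform.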
gsp agonist: activates gsp, the McCune-Albright syndrome mutation; gsp mutant cells, cAMP HTRF, 30 min; Potency, µM (highest dose often 76.9 µM), for inactives: at the highest dose activation (cAMP increase), hits mostly activators; 340,000 compounds, 0.13% hits; active = well fitted activation curve with a large enough effect; inconclusive = small, poorly fitted or top-dose-only effect, or another doubt; inactive = no such curve, though single readings can be large or run the other way; cell line not stated here;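 also: phosphodiesterase inhibitor Ro 20-1724 added with compounds to block cAMP breakdown; potency is read from the fitted curve at half-maximal effect; nearly all actives have a fitted effect of over 60% in size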
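Cells in DMEM/10% FBS with G418 were pretreated with compounds in DMSO plus […] (300 uM stock) for 30 min at 37C. cAMP was measured by HTRF (cAMP-d2 plus anti-cAMP antibody-K) after 30 min at room temperature.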
Akt phos inh: inhibitors of Akt phosphorylation | Neuro2A IGF-stimulated pAkt S473 HTRF, 20 min; hits give low values | activity change, % for hits at 50 µM | 360,000 compounds, 0.32% hits | AID 651550; in the data active = activity change below about -80%; inconclusive = mostly about -51% to -80%; also: % is scaled to controls: 0 for no effect and ±100 for the full control effect
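Single-point screen (50 µM final compound) in Neuro2A cells stimulated 20 min with 6 nM IGF at 37 deg C. After lysis, Ser473-phosphorylated Akt read by HTRF (ex 330 nm, em 615/665 nm) as the 665/615 ratio.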
Glioma ERSR ind: induces the endoplasmic reticulum stress response in human glioma cells; U87-MG GRP78 promoter luciferase reporter, 16 h; Potency, µM, without a hit: top-dose activation, usual class: activators; 420,000 compounds, 0.02% hits; active = well fitted activation curve with a large enough effect; inconclusive = small, poorly fitted or top-dose-only effect; inactive = no such curve, though single readings can be large or run the other way; also: potency is read from the fitted curve at half-maximal effect; series mostly up to about 76 µM; % of control where 0% means no effect; nearly all actives have a fitted effect of over 35% in size
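ERSR induction read as luciferase luminescence (Bright-Glo, 10 min at room temperature) in stably transfected human U87-MG glioma cells exposed to compounds for 16 h, using GRP78 as sensor.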
An asterisk follows results filed as active; i = inactive; u = inconclusive; x = no result given; [ ] = remark or other dose.

SMILES | hERG WT inh | gsp antagonist | KCNH2 3.1 inh | gsp agonist | Akt phos inh | Glioma ERSR ind
Cc1csc(CN(C)C(=O)c2sc3ncnc(NCC4CCCO4)c3c2C)n1 (stereo not given) | x | x | x | x | x | -6.5%
COc1cc(/C=C2\Oc3cc(O)ccc3C2=O)ccc1O | -7.7 | -7.4% | -0.9 | 28.2µM* | i | 0.9%
CCOc1ccc(-n2c(-c3ccc(Br)cc3)c[n+]3c2CCCCC3)cc1 | -81.3* | 2.4% | -85.3* | 10.7% | i | -3.1%
CC1CCC(CN2C(Nc3ccccc3)=NC[C@@H]2Cc2ccccc2)CC1 (stereo not given in full) | 8.4 | -2.3% | -91.0* | -3.7% | i | -5.3%
CC(c1nccs1)N(C)C(=O)CCc1nnc(-c2ccc(-c3ccccc3)cc2)o1 (stereo not given) | -138.4* | u | -160.9* | -6.6% | i | -10.4%
COc1ccc(O)c(C(=O)N2CCC3(CC2)c2ccccc2[C@@H](NC(=O)c2ccccn2)[C@@H]3OC)c1 | x | x | x | x | x | -5.2%
CC(=O)NCCNC(=O)c1cnn(-c2nccc(-c3cc(C)sc3C)n2)c1C | x | x | x | x | x | -5.6%
CCN1CCCC1CNC(=O)c1cnn(-c2nccc(-c3cccs3)n2)c1C1CC1 (stereo not given) | x | x | x | x | x | -1.5%
CC(C)(C)c1ccc(Cn2c(=N)n(CC(O)c3ccco3)c3ccccc32)cc1 (stereo not given) | -84.8* | x | u | -1.8%[15.4 µM] | i | -14.7%
CC(=O)Nc1ccc(N(C(=O)CNC(=O)c2ccco2)C(C(=O)NC2CCCC2)c2ccco2)cc1 (stereo not given) | -22.7 | x | 6.4 | -2.3%[15.4 µM] | i | -5.3%
CSc1ccccc1C(=O)N1CCc2ccc(NC(=O)c3ccccn3)cc2C1 | -3.1 | x | 2.1 | -11.1% | i | -5.0%
COc1ccc(C2C(C(=O)Nc3cccc(C)n3)c3ccccc3C(=O)N2C)cc1 (stereo not given) | -1.4 | -20.4% | 14.5 | -37.2% | -109.7%* | -3.7%
COc1ccc(C(=S)N2CCOCC2)cc1OC(=O)c1cc(OC)c(OC)c(OC)c1 | 2.4 | 4.4% | -79.0* | 23.1%[15.4 µM] | i | 1.7%
O=C(COc1c(Br)cc(Br)c2cccnc12)N1CCCCC1 | -0.8 | -4.0% | 8.8 | 6.31µM* | i | 7.5%
O=C(CN1C2=NCCCN2c2ccccc21)c1ccc(Br)s1 | 14.9 | -0.8% | -85.6* | 11.9% | i | -3.8%
COc1cccc(CN2CCc3nnc(CCc4ccccc4)n3CC2)c1OC | x | x | x | x | x | -0.3%
CC1(C)CC(=O)C=C(c2cccc(OC(=O)c3ccc(-c4ccccc4)cc3)c2)C1=O | -141.9* | x | -156.4* | -9.4% | i | -1.3%
Cc1ccc(NS(=O)(=O)c2cc(C(=O)N3CCc4ccccc4C3)ccc2Cl)cc1 | -260.6* | -14.9% | -0.1 | 4.1% | i | -3.1%
Cc1ccccc1Cn1c(=N)n(CC(O)c2ccco2)c2ccccc21 (stereo not given) | 50.6 | -7.6% | -21.8 | -8.7% | i | -6.0%
CC1Cc2cc(/C(O)=C3\C(=O)C(=O)N(CCN(C)C)C3c3ccccc3F)ccc2O1 (stereo not given) | -13.7 | 8.0% | 18.2 | u | i | 3.6%
COc1ccc(CCNCc2ccc(OCc3ccccc3)cc2)cc1 | 7.1 | 8.5% | u | 9.1% | i | 2.0%
CC(C)(C)NC(=O)CCc1nnc(Cc2c[nH]c3ccccc23)o1 | -12.5 | 7.3% | -109.7* | -4.6% | i | 0.6%
Cc1cccc(C)c1NC(=O)/C(=C/c1ccco1)c1ccccc1 | 4.0 | -10.3% | -7.7 | -15.0% | i | -0.1%
Cc1noc(C)c1C(c1ccccc1)S(=O)(=O)c1ccccc1 (stereo not given) | -140.2* | -10.3% | -18.0 | 25.1% | i | -1.8%
O=C(c1ccncc1)c1ccc(N2CCN(C3CC(=O)N(Cc4cccs4)C3=O)CC2)cc1 (stereo not given) | 15.2 | 35.5µM* | 3.7 | -6.0% | i | -1.0%
SMILES | hERG WT inh | gsp antagonist | KCNH2 3.1 inh | gsp agonist | Akt phos inh | Glioma ERSR ind
Cc1nonc1CN(C)C(=O)C1CC12CCN(C(=O)/C=C/c1cccc(Cl)c1)CC2 (stereo not given) | x | x | x | x | x | -1.2%
COc1cc(CN2CCC3(CCC(CNC(=O)c4cc(C)nn4C)O3)CC2)ccc1F (stereo not given) | x | x | x | x | x | 1.1%
COc1ccc(-n2nc(C(=O)NCC(=O)NCCCN3CCCCCC3)c3ccccc3c2=O)cc1Cl | 2.4 | 7.3% | -85.5* | 0.3% | i | -1.3%
Cc1cc2ccccc2c[n+]1C | x | x | x | x | x | -2.2%
CCCC(=O)NC1=C(Cl)C(=O)c2ccccc2C1=O | -6.9 | 44.7µM* | -12.9 | -2.0% | i | -13.9%
CCC(CC)C(=O)Nc1c2c(nn1-c1ccc(F)cc1)CS(=O)(=O)C2 | 2.7 | 2.6% | -80.6* | -18.6% | i | -2.9%
COc1ccc(C(CNC(=O)c2cccc(NS(=O)(=O)c3ccc(Br)cc3)c2)N(C)C)cc1 (stereo not given) | 6.7 | -6.2% | -80.0* | -8.7%[15.4 µM] | i | -1.6%
Cc1oc(-c2ccc(Cl)cc2)nc1CN1CCC(C(=O)N2CCc3ccccc3C2)CC1 | u | 0.1% | -78.2* | 9.4% | i | 1.0%
COc1ccccc1-c1ccc(C(=O)N(C)CC2COCCO2)c(N2CCN(c3ccccc3F)CC2)n1 (stereo not given) | x | x | x | x | x | 0.0%
O=C(CN1CCN(C(c2ccccc2)c2ccccc2)CC1)N1CCOCC1 | 11.0 | -3.6% | -14.6 | -23.4% | i | -1.4%
Cc1cn([C@@H](CCCCNC(=O)OC(C)(C)C)C(=O)NCCCCCCCCCCC(=O)N2CCN(C(=O)OC(C)(C)C)CC2)nn1 | -12.8 | 28.2µM* | 20.9 | x | i | -7.6%
CC(CCc1ccc(O)cc1)NCCC(c1ccccc1)c1ccccc1 (stereo not given) | -119.1* | -2.2% | -96.0* | -33.3% | i | -3.7%
COc1ccc(/C=C(\NC(=O)c2ccc(C)cc2)C(=O)NCCCn2ccnc2)cc1 | u | 12.8% | -91.9* | -22.0% | i | -3.5%
COc1cc(CN2CC(=O)N(c3cccc(Cl)c3C)C2=S)cc(OC)c1OC | -40.2 | -6.7% | -23.7 | u | i | 0.5%
COc1cc(OC)cc(-c2nnc(NC(=O)CCS(=O)(=O)c3ccc(F)cc3)o2)c1 | 0.5 | -3.4% | -74.7* | 5.7%[15.4 µM] | i | -6.7%
Fc1ccc(C2CC(c3ccco3)n3ncnc3N2)cc1 (stereo not given) | -130.5* | 0.5% | -174.5* | 13.3% | i | -1.6%
CC(=O)N1c2ccc(S(=O)(=O)N3CCC(C(=O)Nc4ccc(F)cc4)CC3)cc2CC1C (stereo not given) | 2.9 | 10µM* | 2.9 | 7.8% | i | -4.7%
COc1ccc(-c2nc3cc(C)ccc3cc2CN(C(=O)c2cc(C)nn2C)C2CC2)cc1OC | x | x | x | x | x | -1.2%
CCCn1nc([N+](=O)[O-])c(C(C#N)c2nc3ccccc3o2)c(Cl)c1=O (stereo not given) | 33.2 | u | 14.9 | -43.1% | i | -6.4%
CCNc1nc(N2CCOCC2)nc(N(c2ccccc2)c2ccccc2)n1 | -11.0 | -15.2% | -2.9 | -15.9% | -110.3%* | -3.3%
C[n+]1ccc(/C=C/c2ccc(C=S)cc2)c2ccccc21 | x | x | x | x | x | -6.8%
COc1cccc(CN2CCCC(c3nc(-c4ccncc4)ncc3-c3ccccc3)C2)c1O (stereo not given) | x | x | x | x | x | -0.9%
